A number with no mark means an inactive call. Results filed as inconclusive are left out. A call without a number means that no potency is given here. Activity calls are given as the source filed them. Calls come from the whole dose curve; as a rule, active = well fitted curve in the direction sought with a large enough effect in the repeat runs; inconclusive = weak or mixed curves; inactive = no such curve, though single readings can be large; an effect the other way counts as inactive or inconclusive.
How the values were obtained:
[1] = A CellTox Green Cytotoxicity Assay to monitor cytotoxicity in HepG2 cells - 0 hour (AID 1224882); note: nearly all actives have a fitted effect of over 35% in size
Procedure, shortened: (§1)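 HepG2, 600 cells/well premixed w/ CellTox Green; 5 h settle, 37 C/5% CO2; pintool cpd add (DMSO); 37 C, 40 h; fluorescence read at 0, 8, 16, 24, 32, 40 h.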

[2] = A CellTox Green Cytotoxicity Assay to monitor cytotoxicity in HepG2 cells - 32 hour (AID 1224883); note: nearly all actives have a fitted effect of over 50% in size; note: potency is the fitted concentration of half-maximal effect
Procedure, shortened: as §1

[3] = A CellTox Green Cytotoxicity Assay to monitor cytotoxicity in HEK293 cells - 8 hour (AID 1224884); note: nearly all actives have a fitted effect of over 35% in size
Procedure, shortened: (§2)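 Read-out: fluorescence of a cell-impermeant cyanine dye staining DNA of dead cells, proportional to cytotoxicity. HEK293, 600 cells/well with reagent, compound (23 nL DMSO) added after 5 h; reads at 0, 8, 16, 24, 32, 40 h.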

[4] = qHTS RealTime-Glo MT Cell Viability Assay in HepG2 cells - 16 hour (AID 1224885); note: nearly all actives have a fitted effect of over 50% in size
Procedure, shortened: (§3)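 Tox21 10K library screened in qHTS format on HepG2 cells carrying RealTime-Glo reagents. Compounds were added after a 5 h preincubation, and the luminescent signal from continuous culture was measured repeatedly during 40 h treatment.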

[5] = qHTS RealTime-Glo MT Cell Viability Assay in HEK293 cells - 24 hour (AID 1224886); note: nearly all actives have a fitted effect of over 50% in size; note: potency is the fitted concentration of half-maximal effect
Procedure, shortened: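 Luminescence generated by NanoLuc from substrate produced by living HEK293 cells served as the viability signal. Each value reflects the reading at its stated time point during continuous 40 h compound exposure at 37 C.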

[6] = A CellTox Green Cytotoxicity Assay to monitor cytotoxicity in HEK293 cells - 16 hour (AID 1224888); note: nearly all actives have a fitted effect of over 35% in size
Procedure, shortened: as §2

[7] = qHTS RealTime-Glo MT Cell Viability Assay in HepG2 cells - 0 hour (AID 1224889); note: nearly all actives have a fitted effect of over 50% in size
Procedure, shortened: as §3

[8] = A CellTox Green Cytotoxicity Assay to monitor cytotoxicity in HepG2 cells - 8 hour (AID 1224890); note: nearly all actives have a fitted effect of over 45% in size
Procedure, shortened: as §1

[9] = qHTS assay to identify small molecule antagonists of the estrogen receptor alpha (ER-alpha) signaling pathway using the BG1 cell line in the presence of 0.1 nM 17-beta-estradiol - cell viability counter screen (AID 1259241); note: nearly all actives have a fitted effect of over 40% in size; note: potency is the fitted concentration of half-maximal effect
Procedure, shortened: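 Cytotoxicity counter-screen: live-cell protease activity measured by fluorescence (30 min reagent step) in the same wells. Cells were VM7Luc4E2 with endogenous ER-alpha and ERE-driven luciferase, treated 22 hr at 37C alongside 0.1 nM 17beta-estradiol final.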

[10] = qHTS RealTime-Glo MT Cell Viability Assay in HEK293 cells - 8 hour (AID 1224887); note: nearly all actives have a fitted effect of over 50% in size; note: potency is the fitted concentration of half-maximal effect
Procedure, shortened: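 Luminescence readout at each listed time point; HEK293, 600 cells/well, RealTime-Glo MT reagent added with cells; compounds pinned (23 nL in DMSO) after 5 h at 37 C; continuous culture at 37 C.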

Structure (SMILES) | Potency [1] | Potency [2] | Potency [3] | Potency [4] | Potency [5] | Potency [6] | Potency [7] | Potency [8] | Potency [9] | Potency [10]
CC(C)C(O)C(C)(C)CO (stereo not drawn) | inactive | inactive | inactive | inactive | 0.801 µM (active) | inactive | inactive | inactive | inactive | 
O=C(O)CCS | inactive |  | inactive | inactive | inactive | inactive | inactive | inactive | inactive | inactive
O=C(/C=C/c1ccc([N+](=O)[O-])cc1)c1ccccc1 | inactive | 21.9 µM (active) | inactive | inactive | 31 µM (active) | inactive | inactive | inactive |  | 
FC(F)(F)C(F)(F)C(F)(F)C(F)(F)CCI | inactive |  | inactive | inactive | inactive | inactive | inactive | inactive |  | inactive
COc1cc(NCc2ccc3nc(N)nc(N)c3c2C)cc(OC)c1OC | inactive | inactive | inactive | inactive |  | inactive | inactive | inactive |  | 
CCCc1nc2c(C)cc(-c3nc4ccccc4n3C)cc2n1Cc1ccc(-c2ccccc2C(=O)O)cc1 | inactive | inactive | inactive | inactive |  | inactive |  | inactive | inactive | 
COc1cc(C(C)=O)ccc1OCCCN1CCC(c2noc3cc(F)ccc23)CC1 | inactive |  | inactive | inactive | 9.52 µM (active) | inactive | inactive | inactive | inactive | 9.52 µM (active)
CC(C)N(C)C | inactive |  | inactive | inactive | inactive | inactive | inactive | inactive | inactive | inactive
COC(=O)C1=C(C)NC(C)=C(C(=O)OC(C)(C)CN(C)CCC(c2ccccc2)c2ccccc2)C1c1cccc([N+](=O)[O-])c1 (stereo not drawn) | inactive | inactive | inactive |  | inactive | inactive | inactive | inactive | inactive | inactive
CC1C(C)(C)C2=C(C(=O)CCC2)C1(C)C (stereo not drawn) | inactive |  | inactive | inactive | inactive | inactive | inactive | inactive | inactive | inactive
O=[N+]([O-])c1ccc2ncccc2c1 | inactive |  | inactive | inactive | inactive | inactive | inactive | inactive | inactive | inactive
COC(=O)c1sccc1S(N)(=O)=O | inactive |  | inactive | inactive | inactive | inactive | inactive | inactive | inactive | inactive
Nc1ccn([C@H]2CS[C@@H](CO)O2)c(=O)n1 | inactive |  | inactive | inactive | inactive | inactive | inactive | inactive | inactive | inactive
CCOC(=O)N1CCC(Nc2ccc(Cl)cc2N)CC1 | inactive |  | inactive | inactive |  | inactive | inactive | inactive | inactive | inactive
CC(C)(C)CCCCCCOC(=O)c1ccccc1C(=O)OCCCCCCC(C)(C)C | inactive |  | inactive | inactive | inactive | inactive | inactive | inactive | inactive | inactive
COc1cc(S(=O)(=O)Nc2ccccc2)c(OC)cc1N | inactive |  | inactive |  | inactive | inactive | inactive | inactive | inactive | inactive
Oc1ccc2c(c1)Cc1ccccc1-2 | inactive |  |  | inactive | 19.5 µM (active) | inactive | inactive |  | inactive | 21.9 µM (active)
CCN(Cc1cccc(S(=O)(=O)O)c1)c1ccc(C(=C2C=CC(=[N+](CC)Cc3cccc(S(=O)(=O)O)c3)C=C2)c2ccccc2S(=O)(=O)[O-])cc1 | inactive |  | inactive | inactive | inactive | inactive | inactive | inactive | 19.4 µM (active) | inactive
O=C1[C@@H]2[C@H]3CC[C@H](C3)[C@@H]2C(=O)N1CCCCN1CCN(c2ncccn2)CC1 | inactive |  | inactive | inactive | inactive | inactive | inactive |  | inactive | inactive
O=C(O)c1cccc(Oc2ccccc2)c1 | inactive |  | inactive | inactive | inactive | inactive | inactive | inactive | inactive | inactive
CC1=C2[C@@H]([C@H](C)CC[C@H]2/C=C(\C)C(=O)O)[C@H](O)C1 |  | inactive | inactive | inactive | inactive | inactive | inactive | inactive |  | inactive
COC(=O)Nc1nc2ccc(C(=O)C3CC3)cc2[nH]1 | inactive |  | inactive | inactive |  | inactive | inactive | inactive | inactive | inactive
O=P(O)(O)Oc1ccccc1 | inactive |  | inactive | inactive | inactive | inactive | inactive | inactive | inactive | inactive
CC(C(=O)O)c1ccc(C(=O)c2cccs2)cc1 (stereo not drawn) | inactive |  | inactive | inactive | inactive | inactive | inactive | inactive | inactive | inactive

Reference: PubChem BioAssay (Tox21)
